# Unmarked numbers belong to inactive results. Inconclusive results are not listed. A call without a number means that no potency is given here. Calls of active or inactive are those of the source. Unless noted, calls follow the shape of the dose curve; as a rule, active = well fitted curve in the direction sought with a large enough effect in the repeat runs; inconclusive = weak or mixed curves; inactive = no such curve, though single readings can be large; an effect the other way counts as inactive or inconclusive.
# Tests used:
# [1] = A CellTox Green Cytotoxicity Assay to monitor cytotoxicity in HepG2 cells - 0 hour (AID 1224882); also: nearly all actives have a fitted effect of over 35% in size
# Outline: (§1)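 Measurements at 0, 8, 16, 24, 32 and 40 h of treatment captured CellTox Green fluorescence in HepG2 cells that had been co-plated with reagent and preincubated 5 h at 37 C/5% CO2.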
# [2] = A CellTox Green Cytotoxicity Assay to monitor cytotoxicity in HEK293 cells - 8 hour (AID 1224884); also: nearly all actives have a fitted effect of over 35% in size
# Outline: (§2)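 Tox21 screen in HEK293: membrane-impermeant cyanine dye fluoresces on binding dead-cell DNA; compound pinned 5 h post-seeding, plates held at 37 C, signal read repeatedly through 40 h.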
# [3] = qHTS RealTime-Glo MT Cell Viability Assay in HepG2 cells - 16 hour (AID 1224885); also: nearly all actives have a fitted effect of over 50% in size
# Outline: (§3)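 Cells + NanoLuc/prosubstrate dispensed (600 cells/well) → 5 h at 37 C/5% CO2 → compounds in DMSO transferred → 40 h incubation at 37 C, luminescence read at 0, 8, 16, 24, 32, 40 h.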
# [4] = qHTS RealTime-Glo MT Cell Viability Assay in HEK293 cells - 24 hour (AID 1224886); also: top concentration of the series differs between compounds; nearly all actives have a fitted effect of over 50% in size
# Outline: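 Tox21 10K qHTS, HEK293, 600 cells/well, RealTime-Glo reagent co-dispensed with cells; 5 h preincubation, compound by pintool, 37 C, luminescence at 0–40 h.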
# [5] = qHTS RealTime-Glo MT Cell Viability Assay in HEK293 cells - 8 hour (AID 1224887); also: top concentration of the series differs between compounds; nearly all actives have a fitted effect of over 50% in size
# Outline: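 HEK293 + NanoLuc + prosubstrate, 600 cells/well; 5 h, 37 C/5% CO2; compound 23 nL in DMSO by pintool; 37 C; luminescence read at 0, 8, 16, 24, 32 and 40 h time points.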
# [6] = A CellTox Green Cytotoxicity Assay to monitor cytotoxicity in HEK293 cells - 16 hour (AID 1224888); also: nearly all actives have a fitted effect of over 35% in size
# Outline: as §2
# [7] = qHTS RealTime-Glo MT Cell Viability Assay in HepG2 cells - 0 hour (AID 1224889); also: nearly all actives have a fitted effect of over 50% in size; also: potency is read from the fitted curve at half-maximal effect
# Outline: as §3
# [8] = A CellTox Green Cytotoxicity Assay to monitor cytotoxicity in HepG2 cells - 8 hour (AID 1224890); also: nearly all actives have a fitted effect of over 45% in size
# Outline: as §1
# [9] = qHTS assay to identify small molecule antagonists of the estrogen receptor alpha (ER-alpha) signaling pathway using the BG1 cell line in the presence of 0.1 nM 17-beta-estradiol - cell viability counter screen (AID 1259241); also: nearly all actives have a fitted effect of over 40% in size
# Outline: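 In this screen, hormone-deprived VM7Luc4E2 cells were seeded at 4,000 per well, dosed with compound and 0.1 nM estradiol final, and incubated 22 hr at 37C and 5% CO2; fluorogenic live-cell protease signal reported viability.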
# [10] = qHTS assay to identify small molecule antagonists of the androgen receptor (AR) signaling pathway using the MDA cell line in the presence of 0.5 nM R1881 - cell viability counter screen (AID 1259242); also: nearly all actives have a fitted effect of over 45% in size
# Outline: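 Concentration-response screen of compounds for toxicity in MDA-kb2 reporter cells: 16 hr at 37C with 0.5 nM R1881, endpoint live-cell protease fluorescence measured in the reporter wells.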
# [11] = target: Androgen receptor (Homo sapiens) (UniProt P10275); assay: qHTS assay to identify small molecule antagonists of the androgen receptor (AR) signaling pathway using the MDA cell line in the presence of 0.5 nM R1881 (AID 1259243); also: nearly all actives have a fitted effect of over 50% in size
# Chain of Androgen receptor (Homo sapiens) (P10275 whole entry, looked up): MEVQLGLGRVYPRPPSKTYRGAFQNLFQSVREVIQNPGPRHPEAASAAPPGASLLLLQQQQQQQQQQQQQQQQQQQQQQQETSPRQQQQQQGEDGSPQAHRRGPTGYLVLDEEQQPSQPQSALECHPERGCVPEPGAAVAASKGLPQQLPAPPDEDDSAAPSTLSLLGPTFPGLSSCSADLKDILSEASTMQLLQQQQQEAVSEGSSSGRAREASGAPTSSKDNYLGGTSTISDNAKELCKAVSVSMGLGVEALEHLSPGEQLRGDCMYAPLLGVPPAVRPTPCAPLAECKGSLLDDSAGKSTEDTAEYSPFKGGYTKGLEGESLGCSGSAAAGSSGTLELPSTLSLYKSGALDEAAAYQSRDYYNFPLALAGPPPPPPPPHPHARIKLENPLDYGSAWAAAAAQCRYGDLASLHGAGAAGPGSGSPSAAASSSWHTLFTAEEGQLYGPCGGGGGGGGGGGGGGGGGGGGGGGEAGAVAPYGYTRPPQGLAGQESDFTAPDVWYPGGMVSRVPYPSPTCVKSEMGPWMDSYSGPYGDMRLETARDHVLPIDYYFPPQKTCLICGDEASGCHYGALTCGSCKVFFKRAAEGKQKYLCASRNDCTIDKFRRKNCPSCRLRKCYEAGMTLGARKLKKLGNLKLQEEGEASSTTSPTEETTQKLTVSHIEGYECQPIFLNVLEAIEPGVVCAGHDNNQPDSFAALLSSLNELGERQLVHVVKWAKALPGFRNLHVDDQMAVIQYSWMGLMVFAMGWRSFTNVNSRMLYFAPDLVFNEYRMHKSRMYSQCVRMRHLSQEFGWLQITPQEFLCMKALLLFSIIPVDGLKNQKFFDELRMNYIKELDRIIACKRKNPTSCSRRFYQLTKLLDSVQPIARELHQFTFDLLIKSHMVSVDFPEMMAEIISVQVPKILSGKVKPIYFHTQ
# Outline: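 With R1881 held at 0.5 nM (final), compound effects on MMTV-luciferase expression in MDA-kb2 cells were scored by luminescence after a 16 hr, 37C incubation.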
# [12] = target: Estrogen receptor (Homo sapiens) (UniProt P03372); assay: qHTS assay to identify small molecule antagonists of the estrogen receptor alpha (ER-alpha) signaling pathway using the BG1 cell line in the presence of 0.1 nM 17-beta-estradiol (AID 1259244); also: nearly all actives have a fitted effect of over 50% in size
# Chain of Estrogen receptor (Homo sapiens) (P03372 whole entry, looked up): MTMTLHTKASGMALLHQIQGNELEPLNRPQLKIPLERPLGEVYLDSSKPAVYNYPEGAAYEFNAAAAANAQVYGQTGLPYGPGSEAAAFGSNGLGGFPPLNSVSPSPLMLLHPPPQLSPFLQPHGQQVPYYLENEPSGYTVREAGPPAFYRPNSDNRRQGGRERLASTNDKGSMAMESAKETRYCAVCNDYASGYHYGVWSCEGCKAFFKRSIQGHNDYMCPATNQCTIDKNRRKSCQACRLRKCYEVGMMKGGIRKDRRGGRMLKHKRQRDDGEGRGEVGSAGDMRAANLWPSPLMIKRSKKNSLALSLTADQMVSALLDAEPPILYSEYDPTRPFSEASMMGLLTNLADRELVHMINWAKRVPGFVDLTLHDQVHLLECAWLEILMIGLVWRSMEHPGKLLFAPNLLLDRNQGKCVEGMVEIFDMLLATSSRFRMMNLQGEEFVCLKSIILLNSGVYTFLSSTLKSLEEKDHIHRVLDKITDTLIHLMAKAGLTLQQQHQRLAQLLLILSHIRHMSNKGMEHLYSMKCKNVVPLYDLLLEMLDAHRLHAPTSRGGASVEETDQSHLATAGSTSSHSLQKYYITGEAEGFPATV
# Outline: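 Compounds were tested against 0.1 nM (final) 17beta-estradiol in VM7Luc4E2 cells, which express full-length ER-alpha and an ERE-luciferase reporter; luminescence was recorded following 22 h exposure.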
# [13] = qHTS assay to identify small molecule HDAC inhibitors (AID 1259364);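 also: wild-type HCT-116 cells with endogenous class I/II HDAC activity; top concentration of the series differs between compounds; nearly all actives have a fitted effect of over 45% in size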
# Outline: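 Screening used wild-type human colon HCT-116 cells incubated overnight, dosed with compounds for 2 hours, and assayed with a homogeneous luminogenic HDAC I/II reagent for 30 minutes at room temperature.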
# [14] = qHTS assay to identify small molecule HDAC inhibitors - cell viability counter screen (AID 1259365)
# Outline: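 Measured quantity is CellTiter-Glo luminescence from wild-type HCT-116 cells after compound incubation of 2hr at 37C, 5% CO2; reagent developed 30min at room temperature.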
# [15] = qHTS assay to identify small molecule agonists of the sonic hedgehog signaling (Shh) pathway - cell viability counter screen (AID 1259366); also: nearly all actives have a fitted effect of over 50% in size
# Outline: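 In quantitative high-throughput format, 3T3 Gli1-Luc cells were exposed to compounds for 24hr and multiplexed for viability using CellTiter-Fluor, incubated 1hr at 37C before the fluorescence read.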
# [16] = qHTS assay to identify small molecule antagonists of the sonic hedgehog signaling (Shh) pathway - cell viability counter screen (AID 1259367); also: nearly all actives have a fitted effect of over 55% in size; also: potency is read from the fitted curve at half-maximal effect
# Outline: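 Conditioned medium drove Shh signaling in 3T3 Gli1-Luc cells exposed to compounds at 37C and 5% CO2. Viability was determined from CellTiter-Fluor fluorescence, with reagent incubated 1 hr after 23 hr of treatment.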
# [17] = qHTS assay to identify small molecule agonists of the sonic hedgehog signaling (Shh) pathway (AID 1259368; calls by dose curve;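 also: NIH/3T3-derived 3T3Gli1-Luc cells carrying a stable Gli1-driven firefly luciferase reporter; series mostly up to about 92 µM; nearly all actives have a fitted effect of over 15% in size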)
# Outline: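 Hedgehog pathway agonism scored by increased firefly luciferase luminescence in 3T3Gli1-Luc cells treated 24 hr at 37 C; detection used a 30 min room-temperature reagent incubation.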
# [18] = qHTS assay to identify small molecule antagonists of the sonic hedgehog signaling (Shh) pathway (AID 1259369; calls by dose curve; also: nearly all actives have a fitted effect of over 45% in size)
# Outline: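 NIH/3T3 stable Gli1-Luc clone, 2,000 cells/well, 4hr settle; cpd + conditioned medium 24hr; Luc reagent 30min RT; luminescence.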
# [19] = A CellTox Green Cytotoxicity Assay to monitor cytotoxicity in HepG2 cells - 32 hour (AID 1224883); also: nearly all actives have a fitted effect of over 50% in size
# Outline: as §1
# [20] = qHTS assay to identify small molecule phospholipidosis (PLD) inducers (AID 1259344; active = well fitted curve in the direction sought with a large enough effect; an effect the other way counts as inactive or inconclusive)
# Outline: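 After 4 h attachment on collagen I, HepG2 cells were dosed with compound alongside LipidTOX Red, kept 24 h at 37 C, fixed, and imaged for lamellar phospholipid pits.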
smiles,measurement,setting,value
O=C(O)CCSCCC(=O)O,Potency,[1],inactive
same,outcome,[2],inactive
same,outcome,[3],inactive
same,Potency,[4],inactive
same,Potency,[5],inactive
same,outcome,[6],inactive
same,Potency,[7],inactive
same,outcome,[8],inactive
same,outcome,[9],inactive
same,outcome,[10],inactive
same,Potency,[11],inactive
same,outcome,[12],inactive
same,Potency,[13],inactive
same,outcome,[14],inactive
same,Potency,[15],inactive
same,Potency,[16],inactive
same,outcome,[17],inactive
same,Potency,[18],inactive
Clc1cc(Cl)cc(Cl)c1,Potency,[1],inactive
same,Potency,[19],inactive
same,outcome,[2],inactive
same,Potency,[4],inactive
same,Potency,[5],inactive
same,outcome,[6],inactive
same,outcome,[8],inactive
same,outcome,[9],inactive
same,outcome,[10],inactive
same,outcome,[12],inactive
same,outcome,[14],inactive
same,Potency,[16],inactive
same,outcome,[17],inactive
same,Potency,[18],inactive
CN1CCN(c2cc3c(nn2)Oc2ccccc2N3C)CC1,cytotoxicity,[1],0.041% [at 15.8 µM]
same,cytotoxicity increase,[19],-2% [at 15.8 µM]
same,cytotoxicity increase,[2],-6.06% [at 15.8 µM]
same,"activity change, negative = cytotoxicity",[4],-1.39% [at 15.8 µM]
same,"activity change, negative = cytotoxicity",[5],0.282% [at 15.8 µM]
same,activity change,[6],-9.75% [at 15.8 µM]
same,cytotoxicity increase,[8],1.91% [at 15.8 µM]
same,"activity change, negative = cytotoxicity",[9],-8.18% [at 19 µM]
same,"viability change, negative = cytotoxic",[10],0.195% [at 19 µM]
same,outcome,[20],inactive
same,"activity change, negative = cytotoxicity",[14],2.56% [at 19 µM]
same,"viability change, negative = cytotoxic",[15],8.2% [at 19 µM]
same,"viability change, negative = cytotoxic",[16],0.668% [at 19 µM]
same,activity change,[17],5.44% [at 18.9 µM]
same,"activity change, negative = inhibition",[18],-8.36% [at 19 µM]
COC(=O)C1=C(C)NC(C)=C(C(=O)OC(C)C)C1c1cccc2nonc12 (stereo unspecified),Potency,[1],inactive
same,Potency,[19],inactive
same,outcome,[2],inactive
same,outcome,[6],inactive
same,Potency,[7],1.07 µM (active)
same,outcome,[8],inactive
same,outcome,[9],inactive
same,outcome,[10],inactive
same,outcome,[20],inactive
same,Potency,[13],inactive
same,outcome,[14],inactive
same,outcome,[17],inactive
CN(C)CCN(C)CCN(C)C,Potency,[1],inactive
same,outcome,[2],inactive
same,outcome,[3],inactive
same,Potency,[4],inactive
same,Potency,[5],inactive
same,outcome,[6],inactive
same,Potency,[7],inactive
same,outcome,[8],inactive
same,outcome,[9],inactive
same,outcome,[10],inactive
same,outcome,[12],inactive
same,Potency,[13],inactive
same,outcome,[14],inactive
same,Potency,[15],inactive
same,Potency,[16],inactive
same,outcome,[17],inactive
same,Potency,[18],inactive
O=C(O)CCCC[P+](c1ccccc1)(c1ccccc1)c1ccccc1,Potency,[1],inactive
same,outcome,[2],inactive
same,outcome,[3],inactive
same,Potency,[4],inactive
same,Potency,[5],inactive
same,outcome,[6],inactive
same,Potency,[7],inactive
same,outcome,[8],inactive
same,outcome,[9],inactive
same,outcome,[10],inactive
same,outcome,[14],inactive
same,Potency,[15],inactive
same,Potency,[16],inactive
same,outcome,[17],inactive
same,Potency,[18],inactive
CC1=NN(c2cc(S(=O)(=O)O)ccc2Cl)C(=O)C1N=Nc1ccccc1 (stereo unspecified),Potency,[1],inactive
same,outcome,[2],inactive
same,Potency,[4],inactive
same,Potency,[5],inactive
same,outcome,[6],inactive
same,Potency,[7],inactive
same,outcome,[8],inactive
same,outcome,[12],inactive
same,Potency,[13],inactive
same,outcome,[14],inactive
same,Potency,[16],27.3 µM (active)
same,outcome,[17],inactive
COc1c(N2CCNC(C)C2)c(F)cc2c(=O)c(C(=O)O)cn(C3CC3)c12 (stereo unspecified),Potency,[1],inactive
same,outcome,[2],inactive
same,Potency,[4],inactive
same,Potency,[5],inactive
same,outcome,[6],inactive
same,Potency,[7],inactive
same,outcome,[8],inactive
same,outcome,[9],inactive
same,outcome,[10],inactive
same,outcome,[20],inactive
same,Potency,[13],inactive
same,outcome,[14],inactive
same,Potency,[15],inactive
same,Potency,[16],inactive
same,outcome,[17],inactive
CC(COc1ccccc1)NN (stereo unspecified),Potency,[1],inactive
same,outcome,[2],inactive
same,Potency,[4],inactive
same,Potency,[5],inactive
same,outcome,[6],inactive
same,Potency,[7],inactive
same,outcome,[8],inactive
same,outcome,[9],inactive
same,outcome,[10],inactive
same,outcome,[12],inactive
same,outcome,[20],inactive
same,Potency,[13],inactive
same,outcome,[14],inactive
same,Potency,[15],inactive
same,Potency,[16],inactive
same,outcome,[17],inactive
same,Potency,[18],inactive
CC1OC1C1CCC2(C)OC2C1 (stereo unspecified),Potency,[1],inactive
same,outcome,[2],inactive
same,outcome,[3],inactive
same,Potency,[4],inactive
same,Potency,[5],inactive
same,outcome,[6],inactive
same,Potency,[7],inactive
same,outcome,[8],inactive
same,outcome,[9],inactive
same,outcome,[10],inactive
same,Potency,[13],inactive
same,outcome,[14],inactive
same,Potency,[15],inactive
same,Potency,[16],inactive
same,outcome,[17],inactive
CCN1C=CN(C)C1C (stereo unspecified),Potency,[1],inactive
same,outcome,[2],inactive
same,outcome,[3],inactive
same,Potency,[4],inactive
same,Potency,[5],inactive
same,outcome,[6],inactive
same,Potency,[7],inactive
same,outcome,[8],inactive
same,outcome,[9],inactive
same,outcome,[10],inactive
same,Potency,[13],inactive
same,outcome,[14],inactive
same,Potency,[15],inactive
same,Potency,[16],inactive
same,outcome,[17],inactive
same,Potency,[18],inactive
O=C(CO)[C@@H](O)[C@H](O)[C@@H](O)CO,outcome,[2],inactive
same,Potency,[4],inactive
same,Potency,[5],inactive
same,outcome,[6],inactive
same,Potency,[7],inactive
same,outcome,[9],inactive
same,outcome,[10],inactive
same,outcome,[12],inactive
same,outcome,[20],inactive
same,Potency,[13],inactive
same,outcome,[14],inactive
same,Potency,[15],inactive
same,Potency,[16],inactive
same,outcome,[17],inactive
same,Potency,[18],inactive
N[C@H](C(=O)O)[C@@H](O)c1ccc(O)c(O)c1,Potency,[1],inactive
same,outcome,[2],inactive
same,outcome,[3],inactive
same,Potency,[4],inactive
same,Potency,[5],inactive
same,outcome,[6],inactive
same,outcome,[8],inactive
same,outcome,[9],inactive
same,outcome,[10],inactive
same,outcome,[12],inactive
same,outcome,[20],inactive
same,outcome,[14],inactive
same,Potency,[15],inactive
same,Potency,[16],inactive
same,outcome,[17],inactive
same,Potency,[18],inactive
Nc1ccccn1,Potency,[1],inactive
same,outcome,[2],inactive
same,Potency,[4],inactive
same,Potency,[5],inactive
same,outcome,[6],inactive
same,outcome,[8],inactive
same,outcome,[9],inactive
same,outcome,[10],inactive
same,Potency,[13],inactive
same,outcome,[14],inactive
same,Potency,[15],inactive
same,Potency,[16],inactive
same,outcome,[17],inactive
same,Potency,[18],inactive

# — PubChem BioAssay (Tox21)
